“And” between values parts separate entries of the source, which are not always exact repeats. Equal entries are not always repeated. The source made the active and inactive calls. Rule as the data show it: active = remaining activity below about 50%; inactive = the rest.

The target in the test is Phospholipase D1 (Homo sapiens) (UniProt Q13393). As to the kind of experiment: PLD1 inhibitors in cells, Calu-1 cells, single concentration (AID 602144).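 Also: tested at 200 nM.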 As to conditions: cellular PLD1 activity, active compounds read low.
Sequence of Phospholipase D1 (Homo sapiens) (Q13393 whole entry, looked up): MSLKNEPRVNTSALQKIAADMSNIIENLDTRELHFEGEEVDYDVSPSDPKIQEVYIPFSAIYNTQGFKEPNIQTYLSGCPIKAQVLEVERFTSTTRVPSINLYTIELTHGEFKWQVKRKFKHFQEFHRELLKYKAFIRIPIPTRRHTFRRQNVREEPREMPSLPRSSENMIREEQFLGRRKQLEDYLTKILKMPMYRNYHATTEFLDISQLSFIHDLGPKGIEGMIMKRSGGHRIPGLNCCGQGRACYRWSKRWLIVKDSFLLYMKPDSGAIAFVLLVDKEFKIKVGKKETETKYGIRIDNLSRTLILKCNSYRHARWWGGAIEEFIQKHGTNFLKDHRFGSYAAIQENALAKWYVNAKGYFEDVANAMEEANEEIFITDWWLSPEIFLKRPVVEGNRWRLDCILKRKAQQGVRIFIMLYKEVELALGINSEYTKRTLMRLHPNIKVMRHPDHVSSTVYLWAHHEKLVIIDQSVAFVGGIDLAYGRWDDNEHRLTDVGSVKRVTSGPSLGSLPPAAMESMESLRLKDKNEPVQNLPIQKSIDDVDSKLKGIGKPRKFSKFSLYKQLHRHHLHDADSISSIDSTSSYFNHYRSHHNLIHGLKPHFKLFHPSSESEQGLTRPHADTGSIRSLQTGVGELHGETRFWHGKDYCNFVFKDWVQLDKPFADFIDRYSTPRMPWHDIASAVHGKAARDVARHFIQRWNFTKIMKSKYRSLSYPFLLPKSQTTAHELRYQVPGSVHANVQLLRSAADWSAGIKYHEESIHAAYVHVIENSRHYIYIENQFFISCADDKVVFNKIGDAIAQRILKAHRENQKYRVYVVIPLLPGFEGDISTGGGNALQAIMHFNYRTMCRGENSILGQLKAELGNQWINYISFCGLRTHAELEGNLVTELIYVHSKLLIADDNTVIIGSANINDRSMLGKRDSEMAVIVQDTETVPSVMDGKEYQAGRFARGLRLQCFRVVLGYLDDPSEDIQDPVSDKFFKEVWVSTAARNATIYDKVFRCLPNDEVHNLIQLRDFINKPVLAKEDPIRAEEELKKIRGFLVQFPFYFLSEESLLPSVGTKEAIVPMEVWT
Sequence of Phospholipase D1 (Homo sapiens) (Q13393 whole entry, looked up): as above
The term remaining activity denotes the signal under treatment as a percentage of the control signal. Consider `O=C(NCCN1CCC2(CC1)C(=O)NCN2c1ccc(F)c(F)c1)c1cc2cc(F)ccc2[nH]1`, for which the remaining activity was 69.1% (inactive). Next, `O=C(NCCN1CCC2(CC1)C(=O)NCN2c1ccccc1)C1(c2ccccc2)CCC1`: 94.9% (inactive).

Consider `Nc1cccc(Cl)c1C(=O)NCCN1CCC2(CC1)C(=O)NCN2c1ccccc1`, for which the remaining activity was 92.9% (inactive).

For `O=C(c1ccc(F)c(F)c1)N1CCC[C@@H]1CN1CCC2(CC1)C(=O)NCN2c1ccccc1`, the remaining activity is 93.7% (inactive).

`O=C(NCCN1CCC2(CC1)C(=O)NCN2c1ccccc1)c1cccnn1`: the remaining activity was 105% (inactive). The same measure for `O=C(CCCl)NCCN1CCC2(CC1)C(=O)NCN2c1cccc(F)c1`: 75.7% (inactive); for `C[C@@H](CN1CCC2(CC1)C(=O)N(Cc1ccccc1)c1ccccc12)NC(=O)c1ccc2ccccc2c1`: 90.4% (inactive); for `COc1cc(OC)cc(C(=O)NCCN2CCC3(CC2)C(=O)NCN3c2cccc(F)c2)c1`: 97% (inactive).

With `O=C(NCCN1CCC2(CC1)C(=O)NCN2c1ccccc1)c1ncc[nH]1`, the remaining activity is 62.9% (inactive). Take `O=C1NCN(c2ccccc2)C12CCN(CCN1CCCC1)CC2`: the remaining activity is 116% (inactive). As to `C[C@H](CN1CCC2(CC1)C(=O)NCN2c1ccccc1)NC(=O)c1cc(Br)c(Br)o1`, the remaining activity was 71.8% (inactive). Turning to `O=C(NCCN1CCC2(CC1)C(=O)NCN2c1ccc(F)cc1)c1ccc2ccccc2c1`, the remaining activity was 75.2% (inactive). On to `O=C(NCCN1CCC2(CC1)C(=O)NCN2c1ccc(Cl)cc1)c1cc2ccccc2[nH]1`, for which the remaining activity is 61.5% (inactive). The same measure for `O=C(N[C@@H](Cc1ccccc1)CN1CCC2(CC1)C(=O)NCN2c1ccccc1)c1ccc(F)c(F)c1`: 75.5% (inactive); for `O=C(NCCN1CCC2(CC1)C(=O)NCN2c1ccc(F)c(F)c1)c1cnc2ccccc2c1`: 91.3% (inactive).

For `O=C(NCCN1CCC2(CC1)C(=O)NCN2c1ccccc1)c1ccc(F)cc1O`, the remaining activity was 107% (inactive). In the case of `O=C(NCCN1CCC2(CC1)C(=O)NCN2c1ccc(Br)cc1)c1ccc2ccccc2c1`, the remaining activity is 92.7% (inactive). The same measure for `O=C(NCCN1CCC2(CC1)C(=O)NCN2c1ccccc1)c1cc2ccccc2s1`: 50.8% (inactive); for `C[C@@H](CN1CCC2(CC1)C(=O)NCN2c1ccccc1)NC(=O)[C@@H]1C[C@H]1c1ccccc1`: 70.5% (inactive).

For `O=C(NCCN1CCC2(CC1)C(=O)NCN2c1cccc(F)c1)c1cccc(F)c1`, the remaining activity is 100% (inactive).

`Cc1cccc(C(=O)N[C@@H](C)CN2CCC3(CC2)C(=O)NCN3c2ccccc2)c1`: the remaining activity is 70% (inactive). As for `CC(C)[C@@H](CN1CCC2(CC1)C(=O)NCN2c1ccccc1)NC(=O)c1ccc2ccccc2c1`, the remaining activity was 20.7% (active). In the case of `O=C(c1cnc2ccccc2c1)N1CC(N2CCC(n3c(=O)[nH]c4cc(Br)ccc43)CC2)C1`, the remaining activity is 81.6% (inactive). Turning to `O=C(NCCN1CCC2(CC1)C(=O)NCN2c1ccccc1)c1ccc2c(c1)C(=O)OC2=O`, the remaining activity is 103% (inactive). Take `O=C(CCN1CCC2(CC1)C(=O)NCN2c1ccccc1)Nc1ccc(F)cc1`: the remaining activity is 125% (inactive). Consider `O=C(NCCN1CCC2(CC1)C(=O)NCN2c1ccccc1)c1cnco1`, for which the remaining activity was 98% (inactive). Consider `O=C(NCCN1CCC2(CC1)C(=O)NCN2c1cccc(F)c1)C12CC3CC(CC(C3)C1)C2`, for which the remaining activity is 98.7% (inactive). In the case of `O=C(NCCN1CCC2(CC1)C(=O)NCN2c1cccc(F)c1)C(c1ccccc1)c1ccccc1`, the remaining activity was 94.7% (inactive). On to `C[C@@H](CN1CCC2(CC1)C(=O)NCN2c1ccc(F)c(F)c1)NC(=O)c1ccc(F)cc1`, for which the remaining activity was 22.8% (active). For `C[C@H](CN1CCC2(CC1)C(=O)NCN2c1ccccc1)NC(=O)c1ccc(F)cc1`, the remaining activity was 34.8% (active). Next, `CC(C)[C@@H](CN1CCC2(CC1)C(=O)NCN2c1ccccc1)NC(=O)c1ccc(Cl)cc1`: 18% (active).

In the case of `CN(CCN1CCC2(CC1)C(=O)NCN2c1ccccc1)C(=O)c1ccc2ccccc2c1`, the remaining activity is 84.1% (inactive). The same measure for `O=C(NCCN1CCC2(CC1)C(=O)NCN2c1ccccc1)c1cc(=O)c2cc(Br)ccc2o1`: 110% (inactive). For the compound `CCCCCC(=O)N(CCN1CCC2(CC1)C(=O)NCN2c1cccc(F)c1)C(=O)CCCCC`, the remaining activity is 90.1% (inactive). As for `O=C(NCCN1CCC2(CC1)C(=O)NCN2c1ccccc1)C1CCc2ccccc2C1` (stereo unspecified), the remaining activity was 103% (inactive) and 104% (inactive). Turning to `O=C(NCCN1CCC2(CC1)C(=O)NCN2c1ccccc1)c1cnc2ccccc2c1`, the remaining activity was 130% (inactive).

(Values after PubChem BioAssay AID602144 (Vanderbilt Specialized Chemistry Center, 2011).)
